The text below walks through data of PubChem BioAssay (EPA / NIEHS).

The structures appear in SMILES notation. More than one record can exist for a structure, and the calls need not agree. Active and inactive are the calls of the source. The calls were made as follows: active = hit-call score of the fitted dose curve at least 0.9, where 1 is the maximum; inactive = score below 0.9.

Common to all, as to conditions: mRNA level, 48 h; actives raise or lower the signal
Read-out in test [1]: ABC Transporter (ABCC3), ABCC3 (gene 8714)
Description: LTEA_HepaRG_ABCC3: Life Technologies and Expression Analysis (LTEA) Assay for ABC Transporter (ABCC3) using HepaRG (AID 2283462). Summed up: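 Transcript level by TaqMan qRT-PCR, normalised to three housekeeping genes, fitted in both directions relative to vehicle. Chemicals tested in duplicate at eight half-log concentrations up to 100 uM for 48 h on HepaRG cells (0.5% DMSO).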

Read-out in test [2]: ABC Transporter (ABCB11), ABCB11 (gene 8647)
In words: LTEA_HepaRG_ABCB11: Life Technologies and Expression Analysis (LTEA) Assay for ABC Transporter (ABCB11) using HepaRG (AID 2283463). In outline: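 ABCB11 transcript levels quantified by TaqMan qRT-PCR against three housekeeping genes after 48 h chemical exposure of HepaRG cultures. Concentrations up to 100 uM in half-log steps, 0.5% DMSO vehicle; both induction and suppression scored.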

Read-out in test [3]: ABC Transporter (ABCC2), ABCC2 (gene 1244)
In words: LTEA_HepaRG_ABCC2: Life Technologies and Expression Analysis (LTEA) Assay for ABC Transporter (ABCC2) using HepaRG (AID 2283464). Summed up: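 Endpoint is ABCC2 transcript level from qRT-PCR, normalized to three housekeeping genes and fitted bidirectionally relative to DMSO. Human HepaRG cells received test chemical for 48 h at up to 100 uM (8 points, half-log steps, 0.5% DMSO), duplicate wells.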

Read-out in test [4]: Broad substrate specificity ATP-binding cassette transporter ABCG2 (Homo sapiens) (UniProt Q9UNQ0)
In words: LTEA_HepaRG_ABCG2: Life Technologies and Expression Analysis (LTEA) Assay for ABC Transporter (ABCG2) using HepaRG (AID 2283465). Summed up:
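ABCG2 transcript was quantified by TaqMan qRT-PCR against three housekeeping genes in HepaRG cells. Cells were treated in duplicate for 48 h across an 8-point half-log series up to 100 uM, with 0.5% DMSO vehicle. Gain or loss versus DMSO was fit.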

Read-out in test [5]: ATP-citrate lyase (ACLY), ACLY (gene 47)
Description: LTEA_HepaRG_ACLY: Life Technologies and Expression Analysis (LTEA) Assay for ATP-citrate lyase (ACLY) using HepaRG (AID 2283466). Summed up: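 ACLY mRNA quantified by qRT-PCR on Fluidigm arrays against three housekeeping genes, after 48 h chemical treatment of HepaRG cells (top concentration 100 uM, half-log steps, 0.5% DMSO vehicle). Up- or down-regulation fitted relative to DMSO.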

Read-out in test [6]: Peroxisomal acyl-coenzyme A oxidase 1 (ACOX1) gene, ACOX1 (gene 51)
In words: LTEA_HepaRG_ACOX1: Life Technologies and Expression Analysis (LTEA) Assay for Peroxisomal acyl-coenzyme A oxidase 1 (ACOX1) gene using HepaRG (AID 2283467). Summed up: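 ACOX1 transcript levels were quantified by TaqMan qRT-PCR against three housekeeping genes after 48 h chemical exposure of differentiated human HepaRG cells. Exposure used eight half-log steps topping at 100 uM, 0.5% DMSO vehicle, in duplicate. Bidirectional curve fits were made relative to DMSO.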

Read-out in test [7]: Alkaline Phosphatase, Placental (ALPP) gene, ALPP (gene 250)
Description: LTEA_HepaRG_ALPP: Life Technologies and Expression Analysis (LTEA) Assay for Alkaline Phosphatase, Placental (ALPP) gene using HepaRG (AID 2283468).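 As to AC50: differentiated human HepaRG liver cells in serum-free induction medium.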 In outline:
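ALPP transcript level, measured by qRT-PCR and normalized to three housekeeping genes (ACTB, GAPDH, POLR2A), after 48 h dosing of differentiated HepaRG in serum-free induction medium. Top concentration 100 uM with half-log dilutions (8 points, 0.5% DMSO, duplicates); bidirectional fitting relative to DMSO.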

Read-out in test [8]: Bcl-2 (BAD) gene, BAD (gene 572)
Description: LTEA_HepaRG_BAD: Life Technologies and Expression Analysis (LTEA) Assay for Bcl-2 (BAD) gene using HepaRG (AID 2283469). Summed up: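 Read-out: qRT-PCR of BAD mRNA, normalized to three housekeeping genes. Human HepaRG cultures got 48 h chemical exposure in 0.5% DMSO, duplicate eight-point half-log series topping at 100 uM. Gain or loss of signal fitted versus DMSO vehicle.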

Read-out in test [9]: Bcl-2 (BAX) gene, BAX (gene 581)
In words: LTEA_HepaRG_BAX: Life Technologies and Expression Analysis (LTEA) Assay for Bcl-2 (BAX) gene using HepaRG (AID 2283470). In outline:
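Cells were thawed, plated for 48 h, moved to serum-free induction medium and dosed for 48 h (highest concentration 100 uM, half-log steps, 0.5% DMSO). Total RNA was then analysed for BAX expression by qRT-PCR.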

Read-out in test [10]: adenosine kinase (ADK) gene, ADK (gene 132)
In words: LTEA_HepaRG_ADK: Life Technologies and Expression Analysis (LTEA) Assay for adenosine kinase (ADK) gene using HepaRG (AID 2283471). In outline:
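Read-out is ADK transcript level measured by qRT-PCR and normalised to three housekeeping genes. Cells are human HepaRG, dosed for 48 h at up to 100 uM in 0.5% DMSO. Gain or loss of signal is fitted against DMSO controls.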

Read-out in test [11]: Alpha-fetoprotein (AFP) gene, AFP (gene 174)
Description: LTEA_HepaRG_AFP: Life Technologies and Expression Analysis (LTEA) Assay for Alpha-fetoprotein (AFP) gene using HepaRG (AID 2283472). In outline:
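Chemicals were tested on differentiated HepaRG cells for 48 hours at eight concentrations up to 100 uM, with 0.5% DMSO as vehicle. AFP expression was then quantified by qRT-PCR and analyzed for gain or loss relative to DMSO.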

Read-out in a further test: BCL2L11 (gene 10018)
Description: LTEA_HepaRG_BCL2L11: Life Technologies and Expression Analysis (LTEA) Assay for Bcl-2 (BCL2L11) gene using HepaRG (AID 2283473). Summed up: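 BCL2L11 transcript levels are measured by Fluidigm qRT-PCR, normalized to three housekeeping genes. HepaRG cultures were plated 48 h, then treated 48 h with test chemical (top 100 uM, half-log, 0.5% DMSO vehicle); curves were fitted bidirectionally against DMSO.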

Read-out in test [12]: Apolipoprotein A-V (APOA5) gene, APOA5 (gene 116519)
In words: LTEA_HepaRG_APOA5: Life Technologies and Expression Analysis (LTEA) Assay for Apolipoprotein A-V (APOA5) gene using HepaRG (AID 2283474). Summed up: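 APOA5 transcript levels were quantified by qRT-PCR, normalized to three housekeeping genes, after 48 h chemical treatment of HepaRG cells (8 points, 100 uM maximum, half-log steps, 0.5% DMSO). Curves fitted in both directions against vehicle.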

Read-out in test [13]: Apoptosis regulator Bcl-2 (Homo sapiens) (UniProt P10415)
In words: LTEA_HepaRG_BCL2: Life Technologies and Expression Analysis (LTEA) Assay for Bcl-2 gene using HepaRG (AID 2283475).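 Also: BCL2 transcript by TaqMan qRT-PCR normalised to ACTB GAPDH and POLR2A.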 Summed up: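 Plated human HepaRG cells are exposed to test chemicals for 48 h across eight concentrations from 100 uM downward in half-log steps (0.5% DMSO). BCL2 expression is then measured by qRT-PCR with housekeeping normalisation and fitted bidirectionally against vehicle.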

Read-out in test [14]: Bcl-2 (BID) gene, BID (gene 637)
Description: LTEA_HepaRG_BID: Life Technologies and Expression Analysis (LTEA) Assay for Bcl-2 (BID) gene using HepaRG (AID 2283476). Summed up:
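Cells are plated, cultured 48 h, switched to serum-free induction medium, then dosed 48 h (100 uM top, half-log steps, 0.5% DMSO). RNA is isolated and BID expression read by qRT-PCR.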

Read-out in the next test: Caspase-3 (Homo sapiens) (UniProt P42574)
In words: LTEA_HepaRG_CASP3: Life Technologies and Expression Analysis (LTEA) Assay for cysteine-aspartic acid protease (CASP3) using HepaRG (AID 2283477). Summed up:
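Expression of CASP3 was quantified by TaqMan qRT-PCR against three housekeeping genes (ACTB, GAPDH, POLR2A), bidirectionally versus 0.5% DMSO. HepaRG cultures received compounds in duplicate, top 100 uM with half-log steps, for 48 h in serum-free induction medium.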

Read-out in test [15]: Cytochrome P450 (CYP24A1), CYP24A1 (gene 1591)
Description: LTEA_HepaRG_CYP24A1: Life Technologies and Expression Analysis (LTEA) Assay for Cytochrome P450 (CYP24A1) using HepaRG (AID 2283478). Summed up: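 mRNA of CYP24A1 quantified by TaqMan qRT-PCR (ACTB/GAPDH/POLR2A normalization) after 48 h chemical exposure of HepaRG cells, top concentration 100 uM, half-log steps, 0.5% DMSO vehicle, duplicates. Curves fitted bidirectionally against DMSO baseline.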

Read-out in test [16]: Cytochrome P450 (CYP1A2), CYP1A2 (gene 1544)
In words: LTEA_HepaRG_CYP1A2: Life Technologies and Expression Analysis (LTEA) Assay for Cytochrome P450 (CYP1A2) using HepaRG (AID 2283479). Summed up: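 CYP1A2 transcript measured by TaqMan qRT-PCR against three housekeeping genes after 48-hour chemical exposure of HepaRG cells. Eight-point half-log series topping at 100 uM in 0.5% DMSO, duplicates; gain or loss fitted relative to vehicle.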

Read-out in test [17]: Cytochrome P450 (CYP2B6), CYP2B6 (gene 1555)
Description: LTEA_HepaRG_CYP2B6: Life Technologies and Expression Analysis (LTEA) Assay for Cytochrome P450 (CYP2B6) using HepaRG (AID 2283481). Summed up:
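CYP2B6 transcript level quantified by qRT-PCR against three housekeeping genes, fitted bidirectionally relative to DMSO. HepaRG cultures received chemicals for 48 h, 8-point half-log series from 100 uM in 0.5% DMSO, duplicate wells, serum-free induction medium.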

Broad substrate specificity ATP-binding cassette transporter ABCG2 (Homo sapiens), sequence (Q9UNQ0 whole entry, looked up): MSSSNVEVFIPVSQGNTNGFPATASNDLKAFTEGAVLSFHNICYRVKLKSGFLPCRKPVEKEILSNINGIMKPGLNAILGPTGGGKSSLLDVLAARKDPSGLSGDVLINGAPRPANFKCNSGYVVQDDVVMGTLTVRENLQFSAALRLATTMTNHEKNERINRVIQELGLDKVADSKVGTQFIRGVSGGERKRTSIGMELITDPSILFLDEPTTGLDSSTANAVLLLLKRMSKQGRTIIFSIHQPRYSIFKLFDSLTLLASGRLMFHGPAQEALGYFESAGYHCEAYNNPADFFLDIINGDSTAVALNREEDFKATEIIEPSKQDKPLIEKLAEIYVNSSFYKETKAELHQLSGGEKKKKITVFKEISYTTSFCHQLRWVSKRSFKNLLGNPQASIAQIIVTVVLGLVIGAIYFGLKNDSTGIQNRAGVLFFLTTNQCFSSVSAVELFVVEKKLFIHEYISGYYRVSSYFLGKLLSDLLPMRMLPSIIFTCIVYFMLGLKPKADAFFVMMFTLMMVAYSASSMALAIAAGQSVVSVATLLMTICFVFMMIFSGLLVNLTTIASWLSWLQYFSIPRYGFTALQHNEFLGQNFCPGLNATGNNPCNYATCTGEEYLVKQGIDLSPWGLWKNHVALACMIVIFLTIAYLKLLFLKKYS
Apoptosis regulator Bcl-2 (Homo sapiens), sequence (P10415 whole entry, looked up): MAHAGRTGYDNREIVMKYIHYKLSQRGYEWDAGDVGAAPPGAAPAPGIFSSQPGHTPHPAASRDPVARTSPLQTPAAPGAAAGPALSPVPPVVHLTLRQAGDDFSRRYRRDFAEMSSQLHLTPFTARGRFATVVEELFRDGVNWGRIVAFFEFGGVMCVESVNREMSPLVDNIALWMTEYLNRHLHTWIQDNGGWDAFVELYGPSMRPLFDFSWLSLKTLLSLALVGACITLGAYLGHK
Caspase-3 (Homo sapiens), sequence (P42574 whole entry, looked up): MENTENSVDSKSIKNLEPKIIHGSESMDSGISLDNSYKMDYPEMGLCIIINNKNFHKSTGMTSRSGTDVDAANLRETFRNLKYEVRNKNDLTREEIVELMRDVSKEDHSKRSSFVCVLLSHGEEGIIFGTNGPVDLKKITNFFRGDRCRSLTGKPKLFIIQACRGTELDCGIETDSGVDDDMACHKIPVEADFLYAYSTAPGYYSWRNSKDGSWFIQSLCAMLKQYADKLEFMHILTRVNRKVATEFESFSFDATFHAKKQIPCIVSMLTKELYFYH

For the compound `CCOC(=O)CC(SP(=O)(OC)OC)C(=O)OCC` (configuration not stated), the call in test [1], in test [3], in test [4], in [5], in test [6] and in test [7] was inactive. Besides, the result (in [8]; in test [9]; in test [10]; in [11]; with BCL2L11 (gene 10018); in [12]) was inactive. In addition, the result (in [13]; in test [14]; with Caspase-3 (Homo sapiens); in test [15]; in [16]) was inactive. Also, the AC50 (as a rule, the midpoint of the concentration-response curve, whichever way the signal moves) in test [2] was 22.7 µM (active); in [17], 50 µM (active).

For the compound `CC[C@H](C)[C@H]1O[C@]2(C=C[C@@H]1C)C[C@@H]1C[C@@H](C/C=C(\C)[C@@H](O[C@H]3C[C@H](OC)[C@@H](O[C@H]4C[C@H](OC)[C@@H](NC)[C@H](C)O4)[C@H](C)O3)[C@@H](C)/C=C/C=C3\CO[C@@H]4[C@H](O)C(C)=C[C@@H](C(=O)O1)[C@]34O)O2`, the AC50 in test [1] was 31.6 µM (active); in [2], 39.6 µM (active); in test [3], 13.3 µM (active); in test [4] it was 14.4 µM (active); in test [6], 13 µM (active); in test [7] it was 11.9 µM (active). For the same compound, the AC50 in [9] is 50 µM (active); in test [10], 50 µM (active); in test [11], 87.7 µM (active); with BCL2L11 (gene 10018) it was 12.5 µM (active); in test [14], 25 µM (active); in test [17] it was 11.6 µM (active). The call (in test [5]; in [8]; in test [12]; in [13]; in the test with Caspase-3 (Homo sapiens); in test [15]) was inactive. For the same compound, the result in test [16] was inactive.

Regarding `CCCSP(=O)(OCC)Oc1ccc(Br)cc1Cl` (configuration not stated), the outcome in [1], in test [2], in test [3], in test [4], in test [5] and in test [6] was inactive. In addition, the compound was classed as inactive (in [7]; in [8]; in test [9]; in [10]; in test [11]; in the test with BCL2L11 (gene 10018)). Besides, the result (in [12]; in test [13]; with Caspase-3 (Homo sapiens); in [15]; in test [16]) was inactive. The AC50 in test [17] was 13.4 µM (active).

As to `COP(=O)(NC(C)=O)SC` (configuration not stated), the compound was classed as inactive in test [1], in test [2], in [3], in [4], in test [5] and in test [6]. Further, the compound was classed as inactive (in test [7]; in test [8]; in [9]; in [10]; in [11]; in the test with BCL2L11 (gene 10018)). The result (in test [12]; in [13]; in [14]; with Caspase-3 (Homo sapiens); in [15]; in test [17]) was inactive.

As to `CN(C)[C@@H]1C(=O)C(C(N)=O)=C(O)[C@@]2(O)C(=O)C3=C(O)c4c(O)cccc4[C@@](C)(O)[C@H]3[C@H](O)[C@@H]12`, the call in test [1], in test [2], in test [3], in test [4], in test [5] and in [6] was inactive. Moreover, the result (in [7]; in test [8]; in [9]; in [10]; in test [11]; in the test with BCL2L11 (gene 10018)) was inactive. For the same compound, the compound was classed as inactive (in [12]; in test [13]; in test [14]; with Caspase-3 (Homo sapiens); in [15]; in [16]). In test [17], the outcome was inactive. The AC50 in test [17] was 10 µM (active).

Turning to `CCCCN(CC)c1c([N+](=O)[O-])cc(C(F)(F)F)cc1[N+](=O)[O-]`, the result in [1], in test [2], in test [3], in [4], in [5] and in [6] was inactive. The compound was classed as inactive (in test [7]; in [9]; in test [10]; in test [11]; with BCL2L11 (gene 10018); in test [12]). For the same compound, the result (in test [13]; in test [14]; in the test with Caspase-3 (Homo sapiens); in test [15]) was inactive. The AC50 in test [16] is 35.8 µM (active); in test [17], 32 µM (active).
